From PubChem BioAssay (NCI) come the findings set out here.

About 83,000 compounds went through this panel and 20% of them were active in at least one assay; those are over-represented in the sample as a whole.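 Each cell line was grown in a 96-well plate and treated with one concentration of compound for 48 hours. Values below 10 were considered active.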 A number with no mark means an inactive call. Calls of active or inactive are those of the source.

Among the test systems are T-47D breast; BT-549 breast; MDA-MB-435 melanoma; SW-620 colon; MCF7 breast; HCT-116 colon; HCC-2998 colon; KM12 colon.
Assay in all cases: NCI-60 one-dose screen, 48 h (100 = growth as untreated, 0 = no growth, -100 = all killed)
Conditions in all cases: 10 µM unless noted

For `CCN1C(=O)N(CC)C2Nn3c(s/c(=C4\C(=O)N(CC(C)C)c5ccccc54)c3=O)=NC21` (stereo not drawn), the growth in the assay on T-47D breast is 46%; in the assay with BT-549 breast, 52.7%; in the assay on MDA-MB-435 melanoma, -45.9% (active); with SW-620 colon, 35.7%; with MCF7 breast it was 26.1%; in the assay with HCT-116 colon, 14.4%. In addition, the values for the growth in the assay on HCC-2998 colon and in the assay with KM12 colon were 76.5% and 31.9%, respectively.

Consider `CCCC1CCC(O)(C(C)(O)C(=O)NC2C(=O)N3NCCCC3C(=O)N(O)C(C)C(=O)N3NCCCC3C(=O)N3NCC(O)CC3C(=O)NC(C)C(=O)OC2C(C)C)OC1CC` (stereo not drawn), for which the growth with T-47D breast was -77.8% (active); in the assay with BT-549 breast it was -67.3% (active); in the assay on MDA-MB-435 melanoma, -74.6% (active); in the assay with SW-620 colon it was -97.3% (active); with MCF7 breast, -83% (active); in the assay with HCT-116 colon, -57.2% (active). For the same compound, the growth in the assay with HCC-2998 colon was -93.6% (active); with KM12 colon, -88.5% (active).

As to `Cc1c(C(=O)/C=C/Nc2c(Cl)cc(S(N)(=O)=O)cc2Cl)sc2nc3ccccc3n12`, the growth in the assay on T-47D breast was 97.8%; with BT-549 breast, 102%; with MDA-MB-435 melanoma, 103%; in the assay on SW-620 colon, 101%; in the assay with MCF7 breast, 102%; in the assay with HCT-116 colon it was 105%. Also, the growth was 124% with HCC-2998 colon and 101% in the assay with KM12 colon.

For the compound `COc1ccc2c(c1)C(C)Cc1c(ncnc1-n1c(C)nc3ccccc31)N2C` (stereo not drawn), the growth with T-47D breast was 36.6%; in the assay with BT-549 breast it was 51.7%; with MDA-MB-435 melanoma, -30.7% (active); in the assay with SW-620 colon it was 12%; in the assay with MCF7 breast, 15.4%; in the assay on HCT-116 colon it was 36.3%. Further, the growth in the assay on HCC-2998 colon was 41.3%; with KM12 colon, 28.7%.

On to `COc1ccc(-c2nc(NCCO)[nH]c(=O)c2C#N)cc1`, for which the growth with T-47D breast was 82.8%; in the assay on BT-549 breast, 103%; in the assay with MDA-MB-435 melanoma, 103%; with SW-620 colon, 106%; in the assay with MCF7 breast, 91.9%; in the assay on HCT-116 colon, 102%. The figures for the growth in the assay on HCC-2998 colon and in the assay with KM12 colon were 103% and 95.8%, respectively.

As for `O=c1cc(SCc2ccccc2)nc[nH]1`, the growth in the assay on T-47D breast was 114%; in the assay on BT-549 breast, 103%; with MDA-MB-435 melanoma it was 106%; with SW-620 colon, 107%; in the assay on MCF7 breast it was 101%; in the assay on HCT-116 colon, 104%. In addition, the growth in the assay on HCC-2998 colon is 112%; in the assay with KM12 colon it was 94.8%.

For the compound `CCc1ccc2nc(NC(=O)Cc3csc(NC(=O)c4ccco4)n3)sc2c1`, the growth is 55.1% with T-47D breast; 57.4% in the assay on BT-549 breast; 90.6% in the assay with MDA-MB-435 melanoma; 101% in the assay on SW-620 colon; 18.3% in the assay with MCF7 breast; 78% in the assay on HCT-116 colon. Moreover, the results for the growth in the assay on HCC-2998 colon and in the assay on KM12 colon were 101% and 78.6%, respectively.

Take `COc1c(C2CC(=O)Nc3c2c(C)nn3-c2nc3ccccc3[nH]2)cc2c(c1OC)OCO2` (stereo not drawn): the growth in the assay with T-47D breast was 43.8%; with BT-549 breast it was 47.8%; in the assay with MDA-MB-435 melanoma, -32.7% (active); in the assay with SW-620 colon it was 36.4%; in the assay on MCF7 breast it was 24.1%; in the assay on HCT-116 colon it was 28.5%. Moreover, the growth with HCC-2998 colon is 94.1%; in the assay with KM12 colon, 45.9%.

For the compound `COc1ccc(C(=O)/C=C/c2sc(Cl)nc2Cl)cc1`, the growth is 59% in the assay on T-47D breast; -4.31% (active) in the assay on BT-549 breast; 15.7% in the assay on MDA-MB-435 melanoma; 18.6% in the assay on SW-620 colon; -7.05% (active) with MCF7 breast; 17.7% in the assay with HCT-116 colon. In addition, the growth in the assay on HCC-2998 colon was -36% (active); in the assay on KM12 colon, 39%.

Regarding `CCCSc1nc2ccc(C)cc2cc1/C=[N+](\[O-])c1ccccc1`, the growth with T-47D breast is 56.6%; in the assay with BT-549 breast, 42.1%; with MDA-MB-435 melanoma, -24.1% (active); with SW-620 colon, 22.7%; with MCF7 breast, 21.8%; in the assay on HCT-116 colon it was 9.07% (active). In addition, the figures for the growth in the assay on HCC-2998 colon and in the assay with KM12 colon were 98.2% and 25%, respectively.

In the case of `COc1cc(Nc2cn[nH]c2-c2ccc(Cl)cc2)cc(OC)c1OC`, the growth in the assay on T-47D breast was 23.4%; in the assay on BT-549 breast, 46.5%; in the assay on MDA-MB-435 melanoma it was -37.1% (active); with SW-620 colon it was 19.3%; in the assay on MCF7 breast it was 20.7%; with HCT-116 colon, 20.7%. Further, the growth with HCC-2998 colon was -28.5% (active); with KM12 colon, 20.2%.

Regarding `COc1cccc(Cc2nn3cc(-c4ccccc4)nc3s2)c1`, the growth in the assay on T-47D breast was 91.2%; with BT-549 breast, 91.6%; in the assay on MDA-MB-435 melanoma it was 79.2%; in the assay with SW-620 colon, 30.6%; in the assay with MCF7 breast it was 27.5%; with HCT-116 colon it was 2.81% (active). The growth was 104% with HCC-2998 colon and 88.8% in the assay on KM12 colon.

On to `C[C@H](C(=O)Nc1ccc(S(N)(=O)=O)cc1)S(=O)(=O)c1ccccc1`, for which the growth was 93.2% in the assay with T-47D breast; 96.8% in the assay with BT-549 breast; 102% with MDA-MB-435 melanoma; 110% in the assay on SW-620 colon; 96.1% with MCF7 breast; 92.1% with HCT-116 colon. Further, the growth with HCC-2998 colon is 111%; in the assay on KM12 colon it was 104%.

As for `Oc1ccc(C#CCOc2ccccc2)cc1CNCCN(Cc1ccccn1)Cc1ccccn1`, the growth is 14.4% in the assay on T-47D breast; 37.7% in the assay on BT-549 breast; 32.6% in the assay with MDA-MB-435 melanoma; 15.6% in the assay on SW-620 colon; 4.05% (active) in the assay with MCF7 breast; 9.79% (active) with HCT-116 colon. For the same compound, the growth with HCC-2998 colon was 28.4%; with KM12 colon it was 18.9%.

As to `Cc1ccc(C(C)C)cc1C(=O)C[n+]1ccccc1`, the growth is 88.7% with T-47D breast; 95.8% with BT-549 breast; 101% with MDA-MB-435 melanoma; 106% in the assay on SW-620 colon; 87.1% in the assay on MCF7 breast; 79% with HCT-116 colon. The growth with HCC-2998 colon is 107%; in the assay on KM12 colon it was 101%.

For `Cc1ccc(C(=O)NCCNc2nccc(-c3c(-c4cccc(F)c4)nc4sccn34)n2)cc1`, the growth in the assay on T-47D breast was 42.4%; in the assay on BT-549 breast, 55.2%; with MDA-MB-435 melanoma, 41.6%; in the assay on SW-620 colon, 61.8%; with MCF7 breast, 27.2%; in the assay on HCT-116 colon it was 27%. Moreover, the growth is 64.2% in the assay on HCC-2998 colon and 77.5% with KM12 colon.
